# Results from PubChem BioAssay (NCI).
# About 83,000 compounds went through this panel and 20% of them were active in at least one assay; those are over-represented in the sample as a whole.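 Single-concentration screen, 48 h exposure, 96-well plates. Endpoint: percent growth. Below 10 = active.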 Unmarked numbers belong to inactive results. Calls of active or inactive are those of the source.
# Test system: HL-60(TB) leukemia
# Test: NCI-60 one-dose screen, 48 h (100 = growth as untreated, 0 = no growth, -100 = all killed)
# Settings: 10 µM unless noted
row,SMILES,growth
1,N#CC1=C(NC=O)Oc2c(ccc3ccccc23)C1c1ccccc1 (stereo unspecified),18.1%
2,CCOC(=O)CCC[P+](c1ccccc1)(c1ccccc1)c1ccccc1,37.7%
3,COc1cccc2cc(N(C)c3ncnc4ccccc34)ccc12,-29.1% (active)
4,O=c1c2c3c(sc2n2c(CCl)nnc2n1Cc1ccccc1)CCCC3,-59.8% (active)
5,COc1ccc(-c2nc(NCCO)[nH]c(=O)c2C#N)cc1,103%
6,COc1cc(CNS(=O)(=O)c2ccc(C)cc2)ccc1OCc1cn(-c2ccc(F)cc2)nn1,114%
7,CCCCCCCC/C=C/CCCCCCCC1=NCC[N+]1(CCO)CCO,31.7%
8,CN(C)c1ccc2nc3ccc(=[N+](C)C)c([N+](=O)[O-])c-3sc2c1,2.66% (active)
9,COc1ccc2c(c1)c(=O)oc1c(C)c(OCC(C)=O)ccc12,110%
10,Cn1ncc2cc3c(Nc4ccc(Cl)cc4)cccc3nc21,95.1%
11,CN(C)CCCC1(c2ccc(F)cc2)OCc2cc(-c3csc4ccccc34)ccc21 (stereo unspecified),-52.1% (active)
12,CCOC(=O)c1c(N)sc2cc(O)ccc12,94.1%
13,CCCCCCCCCCOC(=O)c1nn(C(C)=O)c2cc(C)c(C)cc12,101%
14,O=C(Nc1ccccc1[N+](=O)[O-])c1ccc(Cl)c(Cl)c1,90.2%
15,O=S(=O)(O)c1ccc(N/N=C/c2ccccc2Cl)cc1,101%
16,CCOC(=O)c1cnn2c(-c3ccc(Cl)cc3)nc(NCc3ccccc3)nc12,82.7%
17,CCOc1cccc(/C=N/NC(=O)c2cccc(Nc3ccnc(C(F)(F)F)c3)c2)c1O,14.1%
18,COc1ccc(-c2nn(C(=O)NCCN(C)C)cc2-c2ccncc2)cc1Cl,10.2%
19,CCCCCCCCn1ccc2cc(NC(=O)Cn3cc(CN4CCCCCC4)nn3)ccc21,-43.1% (active)
20,CCCCCCCC/C=C\CCCCCCCCOc1ccccc1CC(=O)NCC[N+]1(C)CCOCC1,67.2%
21,CC(C)C[C@H](NC(=O)Cn1ccc(Nc2ccccc2)cc1=O)B(O)O,2.13% (active)
22,CCCCc1ccc(C(N)=O)nc1,88.2%
23,O=C1c2ccc3c4c(ccc(c24)C(=O)N1CCNCc1ccccc1)C(=O)N(CCNCc1ccccc1)C3=O,-34.6% (active)
24,O=C(Nc1cccc([N+](=O)[O-])c1)c1cc2ccccc2cc1O,-54.1% (active)
25,CC(C)(C)n1cc(-c2ccnc(NCCNS(=O)(=O)c3ccc(C(F)(F)F)cc3)c2)c(-c2ccccc2)n1,83.9%
26,FC(F)(F)c1ccc2c(Nc3cccc(C4CC(c5ccccc5)=NN4c4ccc(Cl)cc4)c3)ccnc2c1 (stereo unspecified),36.5%
